# Laboratory results: paper PMC4336329 (PLoS ONE, 2015)
# Hit rate of the full screen: of about 310,000 compounds, about 14,000 (4.5%) showed an effect of 50% or more. The effect is printed as a negative number. What follows is part of a selection rich in strong results, with near analogues and random picks from the rest.
# Biological target: human ether-à-go-go-related gene (hERG) potassium channel (human, UniProt Q12809)
# Test: primary screen, population patch clamp on CHO cells stably expressing hERG; higher = less effect of the substance
# 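Note: peak tail current of the secondary pulse compared with the same well before compound.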
# Chain of human ether-à-go-go-related gene (hERG) potassium channel (Q12809 whole entry, looked up): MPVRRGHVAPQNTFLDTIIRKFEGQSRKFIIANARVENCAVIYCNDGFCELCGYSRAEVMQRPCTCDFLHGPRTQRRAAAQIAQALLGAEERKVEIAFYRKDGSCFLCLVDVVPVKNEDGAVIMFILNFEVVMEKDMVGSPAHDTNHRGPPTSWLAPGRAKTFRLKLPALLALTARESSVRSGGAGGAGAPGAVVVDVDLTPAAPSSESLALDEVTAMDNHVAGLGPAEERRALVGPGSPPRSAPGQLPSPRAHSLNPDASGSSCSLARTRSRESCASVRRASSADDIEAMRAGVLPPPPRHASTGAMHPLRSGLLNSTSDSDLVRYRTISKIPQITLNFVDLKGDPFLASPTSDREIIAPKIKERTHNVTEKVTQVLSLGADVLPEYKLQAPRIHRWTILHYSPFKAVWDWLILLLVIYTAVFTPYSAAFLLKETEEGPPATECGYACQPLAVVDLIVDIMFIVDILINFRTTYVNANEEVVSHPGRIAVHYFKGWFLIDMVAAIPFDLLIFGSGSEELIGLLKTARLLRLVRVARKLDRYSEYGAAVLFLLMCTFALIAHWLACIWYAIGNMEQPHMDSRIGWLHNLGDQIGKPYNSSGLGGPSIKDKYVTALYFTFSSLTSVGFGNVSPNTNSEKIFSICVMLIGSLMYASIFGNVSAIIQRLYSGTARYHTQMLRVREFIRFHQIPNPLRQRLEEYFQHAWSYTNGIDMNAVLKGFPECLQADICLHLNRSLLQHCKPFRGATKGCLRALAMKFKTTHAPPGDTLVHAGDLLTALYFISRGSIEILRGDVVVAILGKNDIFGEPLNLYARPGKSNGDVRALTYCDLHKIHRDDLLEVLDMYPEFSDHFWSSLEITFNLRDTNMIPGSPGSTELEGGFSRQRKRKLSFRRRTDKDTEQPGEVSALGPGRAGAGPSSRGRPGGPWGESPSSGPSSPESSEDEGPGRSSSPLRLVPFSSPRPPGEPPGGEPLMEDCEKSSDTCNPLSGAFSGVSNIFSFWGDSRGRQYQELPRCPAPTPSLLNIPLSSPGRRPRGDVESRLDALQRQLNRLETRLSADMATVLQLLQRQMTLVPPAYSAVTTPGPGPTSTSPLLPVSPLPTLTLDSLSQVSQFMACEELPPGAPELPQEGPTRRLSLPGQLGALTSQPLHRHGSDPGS
row,Structure (SMILES),"hERG current change (%, negative = inhibition) at 10uM [%]"
1,Cc1ccc(S(=O)(=O)N2CCC(C(=O)Nc3ccc(S(=O)(=O)N4CCCC4)cc3)CC2)cc1,-10.6
2,N/C(=N\OC(=O)COc1ccc(Br)cc1)c1cccnc1,-3.21
3,CCCN1CCN(C(=O)C2CCCN(c3ncnc4c3nc3n4CCCCC3)C2)CC1 (centres unmarked),-1.04
4,CCN1CCN(CCNC(=O)c2ccc3nc(-c4cccc(C)c4)c(-c4cccc(C)c4)nc3c2)CC1,-73.9
5,Cc1ccc(C(=O)CN(CCC(=O)O)S(=O)(=O)c2ccc([N+](=O)[O-])cc2)cc1,-25.7
6,CCOC(=O)CNc1nc(Cl)nc(Nc2ccc(OC)cc2OC)n1,19.2
7,CSCCC(=O)N1CCCC(CO)(CCCc2ccccc2)C1 (centres unmarked),-8.88
8,Cc1ccc(-c2csc(NC(=O)c3ccc([N+](=O)[O-])o3)n2)cc1,6.85
9,Cc1ccc(Cl)cc1N1CCN(C(=O)CNC(=O)c2ccc(Br)o2)CC1,-55.9
10,Cc1cccc(NC(=O)NC2CC3CCC(C2)N3Cc2ccco2)c1 (centres unmarked),-2.61
11,COCCCn1c(SCCc2ccccc2)nc2cc(OC)c(OC)cc2c1=N,-12.7
12,C/C(=N\NC(=O)CN1CCCCC1)c1cccc([N+](=O)[O-])c1,-25.9
13,CN(CC(=O)Nc1ccc(OC(F)(F)F)cc1)C1CCCCC1.Cl,-61.6
14,COc1ccc(NC(=O)CO/N=C2/CCCc3nonc32)c(OC)c1,11.1
15,CCCc1cc(C(=O)Nc2ccccc2C(=O)OC)no1,7.76
16,CCN(CC)C(=O)CSc1nnc(-c2ccccc2)n1-c1ccccc1,17.8
17,CC1CCCCC1NC(=O)C1CCN(c2c3c(nc4ncnn24)CCC3)CC1 (centres unmarked),4.49
18,CC1CCCCN1CCNC(=O)CCc1nnc2n(Cc3ccccc3)c(=O)c3ccccc3n12 (centres unmarked),-51.6
19,NC(=O)CC(NC(=O)Cc1ccc(Br)cc1)c1ccc(NCc2ccc(F)c(F)c2)c([N+](=O)[O-])c1 (centres unmarked),-1.71
20,COc1ccc(S(=O)(=O)Cc2ccc(C(=O)N3CCN(c4ccccc4)CC3)o2)cc1,-37.6
21,COc1ccc(/C=C/C(=O)NCC(=O)N2CCC(N(C)CCN3CCOCC3)CC2)cc1OC,14.7
22,CCOC(=O)c1ccc(NC(=O)C2CCN(S(=O)(=O)c3c(C)nn(C)c3C)CC2)cc1,-28.3
23,Cc1ccc(CSc2nc3c(c(N(C)C)n2)CCCC3)cc1,-5.63

row,Structure (SMILES),"hERG current change (%, negative = inhibition) at 10uM [%]"
1,CC(C)NC(=O)C1CCN(C2CCN(Cc3nc4ccccc4s3)CC2)CC1,-65.2
2,CCCCc1nnc(SCC(=O)Nc2nccs2)n1CC,4.93
3,Cc1oc(-c2cccc(F)c2)nc1CN1CCCCC1CCc1ccccn1 (centres unmarked),-91.5
4,CCOC(=O)C1CCN(C(=O)c2cc3c(-c4ccc(OC)c(OC)c4)nn(C)c3s2)CC1,-17
5,O=C(NCC1CCCO1)C1CCN(S(=O)(=O)c2cc(Cl)ccc2Cl)CC1 (centres unmarked),-19
6,O.O=C(O)c1cc(=O)c2c(Cl)cc(Cl)cc2[nH]1,-51.9
7,COc1ccccc1N1CCN(Cc2ccccc2F)CC1,-17.6
8,Cc1cc(C(=O)N2CCC(C)CC2)on1,1.18
9,CS(=O)(=O)Nc1ccc(C(=O)NCCSCc2ccccc2)cc1,-45.1
10,CC1(C)CC(=O)C(CC2=C(N)CC(C)(C)CC2=O)=C(N)C1,4.6
11,CC(=O)Nc1ccc(/C=C/C(=O)c2ccccc2)cc1,9.09
12,Cc1ccc(C(=O)c2cc3c(cc2N)OCCO3)cc1,-11.4
13,CCCCN1C(=O)C(=O)N(CC(=O)N2CCN(c3ccccc3)CC2)C1=O,3.67
14,O=C1N/C(=N/c2ccccn2)SC1Cc1ccccc1 (centres unmarked),-13.7
15,CC(=O)Nc1ccc(CN2CCN(CCC(C)C)C(CCO)C2)cc1 (centres unmarked),19.7
16,CC(=O)NCCC(=O)Nc1cc(S(=O)(=O)N2CCCCC2)ccc1Oc1ccccc1,-64.9
17,Cc1cnc2c(c1)C(=O)c1ccccc1-2,13.6
18,C=CCn1c(SCC(=O)O)nc2sc(CC)cc2c1=O,13.8
19,Cc1ccc(C(=O)c2coc3ccc(O)c(CN(C)C)c23)cc1.Cl,-54.7
20,S=C(NC1CCCC1)N1CCN(c2ncccn2)CC1,-19.3
21,CN(C(=O)COC(=O)c1ccc2c(c1)OCO2)C1CCS(=O)(=O)C1 (centres unmarked),9.31
22,COc1ccc(C(=O)N/N=C(/C)c2cccc(NC(=O)c3ccncc3)c2)cc1OC,8.48
23,CCOc1ccc(C(=O)NC2CC3CCCC(C2)N3CC(C)C)cc1 (centres unmarked),-41.1

row,Structure (SMILES),"hERG current change (%, negative = inhibition) at 10uM [%]"
1,COC(=O)c1ccc(CN2CCCC(CO)(Cc3ccccc3F)C2)cc1 (centres unmarked),-32.7
2,COc1ccc(-c2cc(C(=O)NCc3cn(C)nc3C)c3ccccc3n2)cc1OC,2.61
3,COc1ccccc1N1CCN(CC(=O)Nc2cccc(F)c2)CC1,-28.1
4,CS(=O)(=O)Nc1cccc(C2=NN(S(C)(=O)=O)C(c3ccccc3)C2)c1 (centres unmarked),-30.9
5,NC(=O)c1cn(C2CCCCC2)c2ccccc2c1=O,-65.2
6,Cc1cc(Nc2ccccc2)nc2cc(O)ccc12,-11.5
7,Cn1c(=O)c2c(nc(SCC(=O)c3cccs3)n2Cc2ccc(F)cc2)n(C)c1=O,-13.2
8,CCN1C(=S)N[C@@H](c2ccccc2)C(C(=O)OC)=C1C,14.8
9,Cc1ccc(OC(=O)CCS(=O)(=O)c2ccc(C)cc2)cc1,-24.4
10,CCN(CC)S(=O)(=O)c1ccc(S(=O)(=O)N2CCC(C(=O)NC3CCN(Cc4ccccc4)CC3)CC2)cc1,14.8
11,C=CCCC(=O)Nc1nc(C)c(-c2csc(Nc3ccc(Cl)cc3)n2)s1,14.9
12,C(=N\N1CCN(Cc2cccc3ccccc23)CC1)/c1cccnc1,-1.95
13,COc1ccc(C2=CC(c3ccc(C)cc3)n3nnnc3N2)cc1 (centres unmarked),-6.67
14,CN1CCN(c2nc(-c3cccs3)nc3ccccc23)CC1,-73.9
15,CN(C)C(=O)Oc1ccc(OCc2n(C)c3ccccc3[n+]2C)cc1.[Cl-],5.79
16,O=C(c1ccc2c(c1)OCO2)C1CCCN(Cc2cn[nH]c2-c2ccccc2)C1 (centres unmarked),-72.2
17,O=C(Nc1ccc(F)cc1)N1CCN(C(=O)C2CCCO2)CC1 (centres unmarked),2.96
18,CCn1cc(CNC(=O)c2cc(-c3cc(OC)ccc3OC)nc3ccccc23)c(C)n1,-53.9
19,O=C(CN1CCN(Cc2ccccc2F)CC1)Nc1ccccc1Cl,-27.6
20,c1ccc2c(c1)Oc1ccccc1S2,14.7
21,COc1ccc(C(=O)C[n+]2ccc3c(c2)nc(-c2ccccc2)n3C)cc1.[Br-],-1.44
22,COc1ccc(OC)c(/C=N/n2c(COc3ccccc3)n[nH]c2=S)c1,12.2
23,CCC1(C)N=C(c2ccc3c(c2)OCO3)CC(c2ccccc2O)N1 (centres unmarked),2.42

row,Structure (SMILES),"hERG current change (%, negative = inhibition) at 10uM [%]"
1,CN(C)CCCN(Cc1ccccc1)C(=S)NCc1ccccc1,-24.7
2,CCn1c(=N)c(S(=O)(=O)c2ccc(F)cc2)cc2c(=O)n3ccccc3nc21,-10.5
3,c1ccc(-c2nnc(-c3ccncc3)nc2-c2ccccc2)cc1,-24.5
4,CC1CC(C)CN(CCCNC(=O)CN2C(=O)CSc3ccc(S(=O)(=O)N4CCCCC4)cc32)C1 (centres unmarked),-50.2
5,Cc1ccc(CN2CCSc3ccc(C(=O)NCc4cccnc4)cc32)cc1,-2.7
6,Cc1ccc(OCC(=O)Nc2cc(S(=O)(=O)N3CCCCC3)ccc2N2CCN(C)CC2)c(C)c1,-57.7
7,O=C1CN(C(=O)/C=C/c2ccc(Cl)cc2)c2ccccc2N1,-75.2
8,NC(=O)NCCN1CCN(c2ncc(C(F)(F)F)cc2Cl)CC1,-33.7
9,Cc1ccc(C2(C)NC(=O)N(CC(=O)N3CCN(S(=O)(=O)c4ccc(Cl)s4)CC3)C2=O)cc1 (centres unmarked),-58
10,CC(C)CCn1c(CN2CCN(C(=O)c3ccco3)CC2)nc2c1c(=O)n(C)c(=O)n2C,-39.9
11,O=C(CCS(=O)(=O)c1cccc2nonc12)Nc1ccc(Br)cc1,7.91
12,CSc1sc(-c2nnc(SCC(=O)Nc3ccccc3)n2C)c2c1C=CCC2,-2.35
13,Cc1c(C(=O)N(C)Cc2ccc(OC(F)F)cc2)oc2ccccc12,-69.9
14,CCCn1nc(Oc2nc(NCC)nc(NC(C)C)n2)ccc1=O,1.01
15,O=C(c1cc(F)ccc1F)C1CCCN(C(=O)CSc2ccccn2)C1 (centres unmarked),-31.9
16,O=C(CCc1nnc(Cc2ccc(-c3ccccc3)cc2)o1)NCC1CC1,-4.72
17,CCOC(=O)c1ccc(Nc2cc(C)nc(C)c2C(=O)OCC)cc1.Cl,-62.6
18,CCc1ccc(NC(=O)NCC2CCN(c3ccc(OC)cc3)C2)cc1 (centres unmarked),-6.79
19,Cc1c(C(=O)NCC2CCCO2)sc2nc(-c3ccc(F)cc3)cn12 (centres unmarked),-29.7
20,CSc1ccc(N2CCN(CCCNC(=O)Nc3ccccc3F)CC2)cc1,-49.1
